Assay results as given in paper PMC5540273 (PLoS ONE, 2017).

Legend:
Settings in all cases: concentration: 1 μM, replicates: in singlicate; n = 1
MRCKB = test system: T1, MRCKB
T1 construct: gene CDC42BPB

MST1R = test system: MST1R
MST1 = test system: T2, MST1
T2 construct: gene STK4

MST2 = test system: T3, MST2
T3 construct: gene STK3

MST3 = test system: T4, MST3
T4 construct: gene STK24

MST4 = test system: MST4
MTOR = test system: MTOR
MUSK = test system: MUSK
MYLK2 = test system: MYLK2
MYLK4 = test system: MYLK4
MYLK = test system: MYLK
MYO3A = test system: MYO3A
MYO3B = test system: MYO3B
NDR1 = test system: T5, NDR1
T5 construct: gene STK38

NDR2 = test system: NDR2
NEK10 = test system: NEK10
NEK11 = test system: NEK11
NEK1 = test system: NEK1
NEK2 = test system: NEK2
NEK3 = test system: NEK3
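Also: KINOMEscan kinase panel screen.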

Structure (SMILES) | %Inh (MRCKB) | %Inh (MST1R) | %Inh (MST1) | %Inh (MST2) | %Inh (MST3) | %Inh (MST4) | %Inh (MTOR) | %Inh (MUSK) | %Inh (MYLK2) | %Inh (MYLK4) | %Inh (MYLK) | %Inh (MYO3A) | %Inh (MYO3B) | %Inh (NDR1) | %Inh (NDR2) | %Inh (NEK10) | %Inh (NEK11) | %Inh (NEK1) | %Inh (NEK2) | %Inh (NEK3)
CCCNC(=O)Nc1ccc(Oc2ncnc3ccn(C)c23)cc1 | 0% | 12% | 0% | 0% | 4% | 0% | 8% | 0% | 11% | 21% | 0% | 0% | 40% | 3% | 0% | 0% | 0% | 0% | 0% | 33%
COc1cc(Nc2nccc(N3CCC(NC(=O)C4COc5ccccc5O4)C3)n2)cc(OC)c1OC (stereo not shown) [GSK1379761] | 0% | 8% | 6% | 0% | 0% | 0% | 34% | 0% | 6% | 0% | 13% | 46% | 0% | 27% | 40% | 0% | 64% | 39% | 11% | 42%
Nc1nccc2scc(-c3ccc4c(c3)CCN4C(=O)Cc3ccccc3)c12 [GSK2576924] | 0% | 17% | 37% | 0% | 1% | 0% | 14% | 13% | 11% | 9% | 4% | 11% | 5% | 27% | 3% | 9% | 0% | 0% | 4% | 10%
Nc1ncnc2c1ncn2-c1ccc(Cl)cc1 [AH2635] | 0% | 17% | 2% | 0% | 0% | 0% | 11% | 0% | 14% | 8% | 0% | 49% | 0% | 0% | 31% | 27% | 0% | 0% | 0% | 0%
OCCCNc1nccc(-c2c(-c3cccc(C(F)(F)F)c3)nn3cc(C(F)(F)F)ccc23)n1 [GW630813] | 0% | 17% | 9% | 0% | 25% | 0% | 1% | 0% | 0% | 0% | 10% | 43% | 0% | 9% | 18% | 0% | 5% | 0% | 0% | 0%
COc1ccc(-c2coc3ccc(-c4nnc(SCc5cccc(C#N)c5)o4)cc23)cc1 | 0% | 33% | 15% | 13% | 25% | 0% | 0% | 18% | 7% | 0% | 6% | 20% | 49% | 7% | 0% | 0% | 0% | 0% | 5% | 7%
Cl.c1ccc(Cn2cnc3cc(Nc4ncnc5ccccc45)ccc32)cc1 [GW272142] | 0% | 40% | 0% | 0% | 0% | 0% | 28% | 29% | 0% | 6% | 1% | 10% | 0% | 9% | 4% | 15% | 0% | 0% | 0% | 0%
FC(F)(F)c1ccc(-c2ncn(CCCN3CCOCC3)c2-c2ccncc2)cc1 [SB-217780] | 6% | 28% | 28% | 59% | 35% | 0% | 12% | 0% | 0% | 4% | 4% | 0% | 0% | 3% | 0% | 4% | 0% | 0% | 0% | 9%
Cc1nnc(-c2ccc3ncn(-c4ccc(S(C)=O)cc4)c3c2)o1 (stereo not shown) | 0% | 2% | 0% | 30% | 50% | 0% | 8% | 9% | 11% | 7% | 0% | 2% | 48% | 21% | 0% | 2% | 0% | 5% | 0% | 0%
COc1cc2ncn(-c3cc(OCCCc4ccccc4)c(C(N)=O)s3)c2cc1OC [GSK205189] | 0% | 14% | 0% | 0% | 11% | 0% | 1% | 50% | 8% | 65% | 23% | 3% | 0% | 0% | 0% | 0% | 0% | 0% | 36% | 0%
O=C(Nc1n[nH]c2nc(-c3ccccc3)c(Br)cc12)C1CC1 [SB-708998] | 0% | 100% | 18% | 7% | 0% | 0% | 16% | 0% | 95.7% | 0% | 7% | 0% | 13% | 18% | 0% | 4% | 0% | 0% | 15% | 0%
Cc1c(Cn2c(C)nn3c(=O)cc(N4CCO[C@H](C)C4)nc23)cccc1C(F)(F)F [GSK2373690] | 0% | 41% | 2% | 7% | 0% | 0% | 57% | 28% | 2% | 99.8% | 12% | 0% | 0% | 6% | 0% | 6% | 0% | 0% | 24% | 2%
O=C(Nc1ccc2c(c1)OCO2)NC1CCN(c2ccnc(NCc3ccc(F)cc3)n2)CC1 [GSK1379859] | 0% | 17% | 5% | 47% | 0% | 0% | 8% | 0% | 0% | 0% | 20% | 0% | 0% | 0% | 0% | 3% | 8% | 0% | 3% | 0%
Nc1n[nH]c2ncc(-c3ccccc3)cc12 [SB-517081] | 0% | 41% | 0% | 0% | 0% | 0% | 7% | 28% | 15% | 61% | 39% | 20% | 0% | 27% | 0% | 24% | 0% | 0% | 27% | 21%
Fc1cccc(CSc2nnc(-c3ccc4c(c3)CCO4)o2)c1 | 0% | 35% | 3% | 0% | 0% | 0% | 36% | 0% | 11% | 0% | 2% | 0% | 0% | 16% | 22% | 0% | 0% | 0% | 1% | 19%
COc1cc(Nc2nccc(N3CCC(NC(=O)C(C)c4ccc(Cl)cc4)C3)n2)cc(OC)c1OC (stereo not shown) [GSK1379757] | 0% | 37% | 8% | 5% | 0% | 0% | 36% | 0% | 0% | 0% | 8% | 20% | 0% | 26% | 0% | 0% | 12% | 8% | 0% | 19%
COc1cccc(C2=C(N(C)c3ccccc3)C(=O)NC2=O)c1 [SB-334865] | 0% | 10% | 5% | 0% | 0% | 0% | 19% | 2% | 9% | 0% | 1% | 22% | 0% | 16% | 0% | 22% | 0% | 0% | 0% | 26%
